Measured values published in ChEMBL document CHEMBL3988442, “University of Dundee, Small-Polar-MMV Screening Library” (2021).
In all, about 48,000 compounds went through this assay and about 13,000 (27%) showed an effect of 50% or more. The list shows a part of the results.

Tested on: Wolbachia pipientis
Experiment: Anti-Wolbachia Cell-Based Screen
Format: functional
Parameters: scale not given: in the data most compounds retested in dose-response had high values
Settings: 5 µM

| Compound | Percent Effect |
| --- | --- |
| O=C(NCC1(CO)CC1)c1ccccc1Br | -13.86% |
| O=C(CC1Cn2ncnc2NC1=O)Nc1cccc(C(F)(F)F)c1 (stereo unspecified) | 102.6% |
| CCc1cc(N(C)Cc2[nH]nc3c2CCC3)nc(N2CCOCC2)n1 | 17.45% |
| CCOCC1c2c(ncn2C(C)C)CCN1C(C)C.O=C(O)C(F)(F)F.O=C(O)C(F)(F)F (stereo unspecified) | 0.9894% |
| CC(C)(C)C(O)CN1CCN(C(=O)c2cccc3[nH]ncc23)CC1 (stereo unspecified) | -4.967% |
| CC1(c2ccccc2)CCCN(Cc2cncn2C2CC2)C1 (stereo unspecified) | -17.5% |
| CC(C)=CCN1CCN(Cc2nc3ccccc3[nH]2)[C@H]2CS(=O)(=O)C[C@H]21 | -9.753% |
| CCc1noc(C(C)N(C)Cc2cc(Br)ccc2OC)n1 (stereo unspecified) | 1.676% |
| CC(O)CN1CCC(CN(C)Cc2cc(F)cc3cccnc23)CC1 (stereo unspecified) | -9.016% |
| CC(C)N(C)[C@@H]1CCN(Cc2ccoc2)[C@H]1Cc1ccccc1 | -14.75% |
| O=C(c1cccc(S(=O)(=O)NCCc2cscn2)c1)N1CCOCC1 | -14.28% |
| CCS(=O)(=O)CCSc1ccc(Cl)cc1 | 82.02% |
| COCC1CN(C(=O)c2cccs2)Cc2nccn2C1 (stereo unspecified) | -51.2% |
| CCOCC(O)CN1CCN(C(=O)c2cccc(F)c2)CC1 (stereo unspecified) | 0.952% |
| COCCCNC(=O)CN(C)C(=O)c1cc(C)ccc1N(C)C(C)C | -2.233% |
| COc1cc2c(cc1CN1CCCCC1CN1CCOCC1)CCC2 (stereo unspecified) | 26.24% |
| CN(C)[C@@H]1CCN(c2ncc(F)cn2)[C@H]1Cc1ccccc1.O=C(O)C(F)(F)F.O=C(O)C(F)(F)F | 3.414% |
| CCN(CC1CCCO1)C(=O)Nc1cc(C)ccc1S(C)(=O)=O (stereo unspecified) | 111.7% |

| Compound | Percent Effect |
| --- | --- |
| CCC(CN1CCCC1)n1cncc1-c1cnn(Cc2ccccc2)c1.Cl (stereo unspecified) | 116% |
| Cc1nccn1-c1ccc(=O)n(CCNC(=O)c2cccs2)n1 | 125.6% |
| O=C(C[C@@H]1COC[C@H]2CN(Cc3ccsc3)C[C@@H]12)N1CCCC1 | -43.11% |
| CCS(=O)(=O)N1C[C@@H]2CN(Cc3cccs3)CCO[C@@H]2C1.O=C(O)C(F)(F)F | 3.582% |
| CNC(=O)CCc1cc(C)nc(C2CCN(c3cnccn3)CC2)c1 | 163% |
| CCCc1nnc2sc(C3CCN(CCOC)CC3)nn12 | 91.66% |
| Cc1noc(C(C)N2CCN(CCn3ccccc3=O)CC2)n1 (stereo unspecified) | 1.866% |
| NC(=O)C(NC(=O)c1cc(Cl)c[nH]1)c1ccccc1 (stereo unspecified) | 10.72% |
| Nc1ncncc1-c1noc([C@@H]2CCCN2Cc2cccnc2)n1 | -7.414% |
| Cc1ccccc1C1(C(=O)N2CCOC(C)C2)CCOCC1 (stereo unspecified) | -22.89% |
| CCCC(=O)Nc1cc(C(=O)NC(C)Cc2ccncc2)ccc1C (stereo unspecified) | 2.128% |
| CCC(CO)N(Cc1ccco1)C(=O)c1cccc(C)c1O (stereo unspecified) | -5.185% |
| Nc1cc(C(=O)N2CCC(Oc3cccc(C(F)(F)F)c3)CC2)ccn1 | 0.5907% |
| COc1cccc(S(=O)(=O)N2CCN(C)[C@@H]3CS(=O)(=O)C[C@@H]32)c1 | 0.7716% |
| Cc1nc(C2CCCN2C(=O)CCCn2cncn2)no1 (stereo unspecified) | 100.4% |
| COC(=O)CC(NC(=O)c1cccc(N2CCCC2=O)c1)C(=O)OC (stereo unspecified) | -7.194% |
| Cc1csc2ncc(-c3ccnc(N4CCN(C)CC4)n3)c(=O)n12 | 4.781% |
| O=C([C@H]1C[C@H]2[C@H](CCN2Cc2cccs2)O1)N1CCOCC1 | 91.43% |
